Test results published in PubChem BioAssay (NCATS).
Results filed as inconclusive are left out. Active and inactive are the calls of the source. Unless noted, calls come from the whole dose curve; as a rule, active = well fitted curve in the direction sought with a large enough effect; inconclusive = small, poorly fitted or top-dose-only effect, or another doubt; inactive = no such curve, though single readings can be large; an effect the other way counts as inactive or inconclusive.

Columns and labels:
[1] = NFAT Signaling Pathway (AID 444; active = well fitted curve in either direction with a large enough effect, not every such curve was filed as active;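 note: carbachol stimulus at about its EC50 of 1 µM final; % is set by controls: 0 for no effect and ±100 for the full control effect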); details: Jurkat NFAT-bla M1, carbachol, beta-lactamase ratio, 5 h; at 38 µM (top of the series)
How it was run: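 Jurkat cells carrying an NFAT-driven β-lactamase reporter and co-transfected muscarinic M1 receptor were treated with compound plus carbachol (1 uM final, an EC50 level) for 5 h at 37 °C. CCF4 loading followed for 1 h at RT; 460/530 nm ratio gave %activity.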

[2] = Stat Signaling Pathway (AID 446; active = well fitted curve in either direction with a large enough effect, not every such curve was filed as active;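 note: ME-180 cervical cancer cells given 40 pM IL-6 alongside compound; SIE-controlled beta-lactamase reporter measured as 460/530 nm FRET emission ratio; % is set by controls: 0 for no effect and ±100 for the full control effect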); details: ME-180 (cervical carcinoma) SIE beta-lactamase reporter, IL-6 stimulated, 5 h; at 38 µM (top of the series)
How it was run: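 Compound effects on IL-6-induced STAT reporter activity were measured in ME-180 cells. After overnight culture, cells were co-treated with 40 pM IL-6 for 5 hrs before beta-lactamase substrate loading at room temperature.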

[3] = target: Glucocorticoid receptor (Homo sapiens) (UniProt P04150); experiment: GR-GFP Redistribution (AID 450;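 active = compounds whose dose series gives a full or clear partial fitted curve of increased nuclear translocation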; note: potency is the fitted concentration of half-maximal effect); details: U2OS GR-GFP nuclear translocation, laser cytometry, 2 h
Chain of Glucocorticoid receptor (Homo sapiens) (P04150 whole entry, looked up, the tested form may be a part): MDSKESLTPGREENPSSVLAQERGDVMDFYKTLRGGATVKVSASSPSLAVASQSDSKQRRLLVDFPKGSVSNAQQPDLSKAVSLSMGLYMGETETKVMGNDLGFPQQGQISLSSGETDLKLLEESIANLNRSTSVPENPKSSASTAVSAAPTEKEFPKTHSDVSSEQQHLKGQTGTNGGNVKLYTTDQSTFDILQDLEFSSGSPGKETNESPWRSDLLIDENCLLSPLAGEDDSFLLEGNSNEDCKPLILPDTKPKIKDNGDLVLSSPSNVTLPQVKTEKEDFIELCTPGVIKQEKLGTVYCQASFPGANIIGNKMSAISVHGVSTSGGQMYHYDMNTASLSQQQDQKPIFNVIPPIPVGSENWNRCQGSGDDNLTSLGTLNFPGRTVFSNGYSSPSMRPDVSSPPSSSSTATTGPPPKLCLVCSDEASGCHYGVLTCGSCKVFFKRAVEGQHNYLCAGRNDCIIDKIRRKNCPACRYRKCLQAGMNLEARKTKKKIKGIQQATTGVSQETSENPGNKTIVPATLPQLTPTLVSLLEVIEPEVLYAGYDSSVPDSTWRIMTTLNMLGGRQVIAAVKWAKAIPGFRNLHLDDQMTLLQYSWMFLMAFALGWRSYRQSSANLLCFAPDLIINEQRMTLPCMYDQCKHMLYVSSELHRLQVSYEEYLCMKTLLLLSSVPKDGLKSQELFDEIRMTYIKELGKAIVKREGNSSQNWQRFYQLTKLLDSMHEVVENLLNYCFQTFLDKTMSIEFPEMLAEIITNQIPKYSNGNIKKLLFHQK

[4] = target: Glucocorticoid receptor (Homo sapiens) (UniProt P04150); experiment: GR-EFC Redistribution (AID 451; calls by dose curve; note: potency is the fitted concentration of half-maximal effect); details: CHO-K1 GR-EFC translocation, beta-gal luminescence, 2 h
How it was run: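 CHO-K1 cells stably expressing nuclear-localized β-gal enzyme acceptor and GR fused C-terminally to the enzyme donor fragment; ligand-driven nuclear translocation restores β-gal by complementation. Compounds titrated up to 46 uM final, 2 h at 37 °C; luminescence read.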

[5] = target: Mitogen-activated protein kinase 10 (Mus musculus) (UniProt Q61831); experiment: JNK3 AlphaScreen Assay (AID 530; active = well fitted curve in either direction with a large enough effect, not every such curve was filed as active;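 note: kinase came from lysate of stimulated human HepG2 cells; signal reports phosphorylation of biotinylated GST-cJun 1-79 at Ser73 with 10 µM ATP; % is set by controls: 0 for no effect and ±100 for the full control effect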)
How it was run: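 Biotinylated GST-cJun(1-79) served as substrate for JNK3 in HepG2 lysates stimulated with IL-1beta and TNF-alpha. ATP was 10 uM final, pH 7.6. Ser73 phosphorylation was quantified by AlphaScreen (680 nm excitation).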

[6] = target: 3',5'-cyclic-AMP phosphodiesterase 4B (Homo sapiens) (UniProt Q07343); experiment: qHTS Assay for Inhibitors of PDE-IV (AID 607; active = well fitted activation curve with a large enough effect in the main read-out, with a control signal flat, not every such curve was filed as active; note: % of control where 0% means no effect)
How it was run: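 ACTOne HEK293 cells carry a modified cAMP-gated CNG channel and express endogenous PDE4; plated 1000 cells/well, compounds up to 22.9 uM final. Membrane-potential dye fluorescence (ex 535/em 590) was read; parental cells received 10 uM forskolin + 100 uM RO 20-1724.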

[7] = target: Guanine nucleotide-binding protein G(i) subunit alpha-1 (Homo sapiens) (UniProt P63096); experiment: qHTS Assay for Inhibitors of RGS12 GoLoco Motif Activity (Green Fluorophore) (AID 879);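 note: 0% = labeled peptide with Gαi1 and full inhibition = labeled peptide alone without protein; negative values mean loss of peptide binding seen as reduced polarization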
Chain of Guanine nucleotide-binding protein G(i) subunit alpha-1 (Homo sapiens) (P63096 whole entry, looked up): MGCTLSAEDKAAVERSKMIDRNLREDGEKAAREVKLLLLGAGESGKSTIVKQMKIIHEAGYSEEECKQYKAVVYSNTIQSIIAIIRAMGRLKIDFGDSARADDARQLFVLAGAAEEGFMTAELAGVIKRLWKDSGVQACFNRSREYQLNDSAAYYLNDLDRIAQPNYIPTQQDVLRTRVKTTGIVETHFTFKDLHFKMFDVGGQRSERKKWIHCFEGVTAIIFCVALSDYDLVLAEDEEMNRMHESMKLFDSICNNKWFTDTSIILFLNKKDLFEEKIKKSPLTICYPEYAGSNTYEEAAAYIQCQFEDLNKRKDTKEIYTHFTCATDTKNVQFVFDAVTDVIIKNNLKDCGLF
How it was run: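 A drop in FITC polarization marked displacement of the FITC-tagged RGS12 GoLoco peptide (10 nM) from Gαi1 (50 nM). Compounds were incubated 10 min at room temperature in Tris pH 7.5 buffer containing 150 mM NaCl, 0.1 mM GDP and 0.05% NP40; unlabeled peptide titration served as control.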

[8] = qHTS Assay for Identification of Small Molecule Agonists for Thrombopoietin (TPO) Signaling Pathway (AID 917); note: % is set by controls: 0 for no effect and ±100 for the full control effect
How it was run: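 Human TPO receptor–transfected Ba/F3 cells (murine, IL-3-dependent) in IL-3-deficient medium; compounds plus TPO at EC50, 26 pM final; 24 hrs, 37 C; GpIIb-luciferase luminescence after 10 min RT detection.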

[9] = target: Muscarinic acetylcholine receptor M1 (Rattus norvegicus) (UniProt P08482); experiment: qHTS Assay for Antagonists of Acetylcholine Muscarinic M1 Receptor: Kinetic Measurement of Intracellular Calcium Response (AID 943);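 note: Fluo-4 calcium signal as peak divided by basal fluorescence over 4 min; nearly all actives have a fitted effect of over 75% in size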
How it was run: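 Quantitative HTS in CHO-M1 (rat receptor) cells: 10 min compound exposure ahead of 100 nM carbachol, Fluo-4 fluorescence followed 4 min, value expressed as peak-to-basal ratio.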

[10] = target: Pyruvate kinase (Leishmania mexicana) (UniProt Q27686); experiment: qHTS Validation Assay for Inhibitors of Leishmania Mexicana Pyruvate Kinase (AID 945);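 note: 0% = DMSO only neutral control wells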
Chain of Pyruvate kinase (Leishmania mexicana) (Q27686 2-499 E452W): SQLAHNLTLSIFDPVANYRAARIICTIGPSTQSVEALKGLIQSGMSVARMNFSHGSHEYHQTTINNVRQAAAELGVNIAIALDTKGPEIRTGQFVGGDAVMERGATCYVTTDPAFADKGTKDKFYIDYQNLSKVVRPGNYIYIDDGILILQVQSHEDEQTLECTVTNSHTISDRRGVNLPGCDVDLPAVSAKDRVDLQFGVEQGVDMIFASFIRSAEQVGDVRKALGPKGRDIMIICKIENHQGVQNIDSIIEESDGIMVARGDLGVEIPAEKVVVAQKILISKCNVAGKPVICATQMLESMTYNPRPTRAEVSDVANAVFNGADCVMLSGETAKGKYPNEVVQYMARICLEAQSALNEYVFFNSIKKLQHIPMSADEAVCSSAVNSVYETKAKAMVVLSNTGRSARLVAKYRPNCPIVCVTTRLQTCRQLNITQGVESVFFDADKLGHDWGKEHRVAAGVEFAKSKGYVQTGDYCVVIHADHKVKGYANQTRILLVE
How it was run: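 Substrate mix (0.5 mM PEP, 0.1 mM ADP, 7 mM MgCl2, 50 mM KCl, pH 7.2 imidazole) received compound by pin tool, then 0.2 nM LmPYK E451W. After 1 h at room temperature, PKLight was added and luminescence measured.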

[11] = target: Pyruvate kinase PKM (Homo sapiens) (UniProt P14618); experiment: qHTS Assay for Activators of Human Muscle Pyruvate Kinase (AID 954; active = well fitted curve in the direction sought with a large enough effect, not every such curve was filed as active;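 note: 0% = uninhibited enzyme and -100% = no enzyme or full thiadiazolimine inhibition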)
Chain of Pyruvate kinase PKM (Homo sapiens) (P14618 whole entry, looked up): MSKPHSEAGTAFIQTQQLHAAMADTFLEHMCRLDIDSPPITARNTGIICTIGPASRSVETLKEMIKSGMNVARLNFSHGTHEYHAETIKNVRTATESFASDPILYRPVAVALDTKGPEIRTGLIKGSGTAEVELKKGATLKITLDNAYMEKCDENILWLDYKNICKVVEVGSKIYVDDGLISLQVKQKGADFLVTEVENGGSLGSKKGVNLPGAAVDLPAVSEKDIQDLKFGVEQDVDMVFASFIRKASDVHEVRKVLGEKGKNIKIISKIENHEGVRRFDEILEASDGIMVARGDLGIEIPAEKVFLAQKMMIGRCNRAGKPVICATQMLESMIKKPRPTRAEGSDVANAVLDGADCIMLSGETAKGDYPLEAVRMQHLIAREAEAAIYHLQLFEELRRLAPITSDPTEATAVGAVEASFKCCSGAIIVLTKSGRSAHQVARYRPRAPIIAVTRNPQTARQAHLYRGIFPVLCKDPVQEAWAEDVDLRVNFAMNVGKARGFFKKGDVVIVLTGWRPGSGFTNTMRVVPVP
How it was run: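 A coupled luminescent readout tracked ATP made from ADP by purified PKM2. Final conditions included 0.1 nM enzyme, PEP and ADP at 0.5 and 0.1 mM, pH 7.2 imidazole buffer with BSA, and a one-hour room-temperature reaction.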

[12] = target: Alpha-galactosidase A (Homo sapiens) (UniProt P06280); experiment: Counterscreen for Glucocerebrosidase Inhibitors: qHTS Assay for Human alpha-Galactosidase at pH 4.5 (AID 992); note: 0% is about no effect
How it was run: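 Citrate buffer pH 4.5, Tween-20 0.005%. Enzyme 2 nM, substrate 80 uM, 20 min RT. Stop pH 10. Fluorescence Ex 365/Em 440. AC50 by Hill fit.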

[13] = target: alpha-glucosidase (Oryza sativa, rice) (UniProt Q653V4); experiment: Counterscreen for Glucocerebrosidase Inhibitors: qHTS Assay for Rice alpha-Glucosidase at pH 5.0 (AID 997);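 note: 0% = full activity with enzyme and -100% = basal without enzyme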
How it was run: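 Endpoint fluorogenic assay at pH 5.0: compounds (0.7 nM to 77 uM) titrated against 4 nM rice enzyme and 400 uM 4-MU-alpha-glucoside for 20 min at room temperature; NaOH/glycine stop, read ex 365/em 440 nm, Hill-fitted AC50.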

[14] = Validation of Assay for Modulators of Lamin A Splicing (AID 1459; active = well fitted curve in the direction sought with a large enough effect in the signal ratio; the % refers to the signal ratio;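 note: cells exposed to compound for two days before reading; 0% is about no effect; ratio rise marks activators and ratio drop marks inhibitors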)
How it was run: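 Dual-reporter HeLa S3 line (lamin A-EGFP minigene, DsRed2) treated with compounds 48 hrs, 0.5% DMSO final. Endpoint: EGFP/DsRed2 total intensity ratio from laser-scanning microplate cytometry.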

[15] = qHTS Assay for Lipid Storage Modulators (AID 1519; calls by dose curve); details: Drosophila S3 cells, BODIPY lipid droplet/cell ratio, laser cytometry, cells loaded with oleic acid
How it was run: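 Cells seeded at 5,000 per well were treated with compounds over a concentration series and loaded with oleic acid (400 uM, as added). Lipid droplet fluorescence (488 nm excitation, 500-530 nm channel) was read by laser-scanning cytometry and normalized to 20 uM Triacsin C.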

[16] = target: DNA repair nuclease/redox regulator APEX1 (Homo sapiens) (UniProt P27695); experiment: qHTS Validation Assay for Inhibitors of the Human Apurinic/apyrimidinic Endonuclease 1 (APE1) (AID 1705)
Chain of DNA repair nuclease/redox regulator APEX1 (Homo sapiens) (P27695 whole entry, looked up): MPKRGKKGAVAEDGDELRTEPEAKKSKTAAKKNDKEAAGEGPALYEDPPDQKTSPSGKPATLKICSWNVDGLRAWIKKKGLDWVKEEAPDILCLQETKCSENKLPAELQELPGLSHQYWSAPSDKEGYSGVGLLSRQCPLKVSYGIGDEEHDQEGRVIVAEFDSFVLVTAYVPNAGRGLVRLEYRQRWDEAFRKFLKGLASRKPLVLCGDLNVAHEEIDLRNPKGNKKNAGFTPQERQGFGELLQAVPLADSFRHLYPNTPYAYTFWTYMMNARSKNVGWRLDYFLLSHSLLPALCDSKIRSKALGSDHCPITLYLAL
How it was run: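 Substrate: 50 nM final fluorophore/quencher THF-abasic duplex. Enzyme preincubated with compounds 15 min, RT. Progress derived from fluorescence difference, third minus first kinetic read.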

[17] = Counterscreen for APE1 Inhibitors: Fluorescent Dye Displacement Validation Assay (AID 1707);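 note: plate controls were ThO with dsDNA and no compound for no effect and ThO without dsDNA for full effect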
How it was run: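 Signal: ThO fluorescence (ex 480 nm/em 540 nm) on binding 50 nM dsDNA; displacement by test compound reduces it. Conditions: 250 nM dye, 50 mM Tris-HCl pH7.5, 2 mM MgCl2, 50mM NaCl, 0.01% Tween-20.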

[18] = target: Endonuclease 4 (Escherichia coli (strain K12)) (UniProt P0A6C1); experiment: Counterscreen for APE1 Inhibitors: qHTS Validation Assay for Inhibitors of Endonuclease IV (AID 1708); note: % is set by controls: 0 for no effect and ±100 for the full control effect
How it was run: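 Measured as reaction progress, the fluorescence gain between first and third kinetic reads after adding 50 nM TAMRA/BHQ-2 THF duplex to 2 nM enzyme preincubated 15 min with compound; 2 mM MgCl2, pH 7.5.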

[19] = qHTS for differential inhibitors of proliferation of Plasmodium falciparum line 7G8 (AID 1815);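 note: parasite growth measured after three days of incubation; plate controls were vehicle wells for no effect and reference inhibitor wells for full effect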
[20] = qHTS for differential inhibitors of proliferation of Plasmodium falciparum line GB4 (AID 1816); details: Potency: Plasmodium falciparum GB4 proliferation inhibition;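 note: parasite growth measured after 72 h incubation; 0% = vehicle DMSO and -100% = reference inhibitor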
[21] = qHTS for differential inhibitors of proliferation of Plasmodium falciparum line 3D7 (AID 1876);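 note: parasite growth measured after three days of culture; 0% = vehicle wells and -100% = reference inhibitor wells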
[22] = qHTS for differential inhibitors of proliferation of Plasmodium falciparum line D10 (AID 1877);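 note: parasites grown with compound for 72 h before DNA staining; plate controls were vehicle wells for no effect and reference inhibitor wells for full effect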
[23] = qHTS for differential inhibitors of proliferation of Plasmodium falciparum line W2 (AID 1883); details: Potency: Plasmodium falciparum W2 proliferation inhibition;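 note: parasites grown with compound for 72 h before lysis and staining; 0% = vehicle wells and -100% = control inhibitor wells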
[24] = qHTS for differential inhibitors of proliferation of Plasmodium falciparum line HB3 (AID 1886); details: Potency: Plasmodium falciparum HB3 proliferation inhibition;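 note: parasites grown with compound for 72 h before SYBR Green readout; plate controls were vehicle for no effect and reference inhibitor for full effect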
[25] = target: ATP-dependent DNA helicase Q1 (Homo sapiens) (UniProt P46063); experiment: qHTS Validation Assay for Inhibitors of RecQ-Like Dna Helicase 1 (RECQ1) (AID 2353);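 note: plate controls were DMSO vehicle for no effect and enzyme-free control for full effect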
How it was run: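 RECQ1T1 50 nM; forked duplex (20 bp + 30-nt ss tails) 200 nM, ATP 2 mM final; pH 8.0, 2 mM MgCl2, 2.5 ug/ml poly(dI-dC); 15 min compound preincubation; discontinuous kinetic read over 2 h at RT.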

[26] = Validation screen for small molecules that induce DNA re-replication in MCF 10A normal breast cells (AID 463097); note: 0% is about no effect; nearly all actives have a fitted effect of over 60% in size
How it was run: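 Following 48 hr compound incubation (37 C, 5% CO2), MCF 10A cells receive Hoechst for 40 min at 37 C. Nuclei are then scanned (excitation 405 nm, emission 500-530 nm) for total fluorescence intensity.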

[27] = Quantitative high throughput screen for delayed death inhibitors of the malarial parasite plastid, 96 hour incubation (AID 488745); note: % is set by controls: 0 for no effect and ±100 for the full control effect; nearly all actives have a fitted effect of over 70% in size
How it was run: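 Two-generation (96 h) exposure of luciferase-reporter P. falciparum in erythrocytes, 2% hematocrit, 0.1% parasitemia final, 37 C, 5% CO2, RPMI 1640 with 0.5% Albumax. Growth inhibition scored by reduced luminescence.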

[28] = Quantitative high throughput screen for delayed death inhibitors of the malarial parasite plastid, 48 hour incubation (AID 488752); note: % is set by controls: 0 for no effect and ±100 for the full control effect; nearly all actives have a fitted effect of over 65% in size
How it was run: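 Cultures: infected erythrocytes at final 2% hematocrit and 0.1% parasitemia in Albumax-supplemented RPMI. Parasites express integrated firefly luciferase. Incubation with compound lasts 48 h before luminescent detection of remaining reporter activity.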

[29] = target: M-phase phosphoprotein 8 (Homo sapiens) (UniProt Q99549); experiment: qHTS Validation Assay for Inhibitors for MPP8 Chromodomain Interactions with Methylated Histone Tails (AID 488949);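 note: 50 nM MPP8 with 50 nM peptide preformed then compounds added for 30 min; AlphaScreen signal from MPP8 chromodomain bound to biotinylated H3K9me3 peptide; top concentration of the series differs between compounds; % is set by controls: 0 for no effect and ±100 for the full control effect; nearly all actives have a fitted effect of over 55% in size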
Chain of M-phase phosphoprotein 8 (Homo sapiens) (Q99549 whole entry, looked up): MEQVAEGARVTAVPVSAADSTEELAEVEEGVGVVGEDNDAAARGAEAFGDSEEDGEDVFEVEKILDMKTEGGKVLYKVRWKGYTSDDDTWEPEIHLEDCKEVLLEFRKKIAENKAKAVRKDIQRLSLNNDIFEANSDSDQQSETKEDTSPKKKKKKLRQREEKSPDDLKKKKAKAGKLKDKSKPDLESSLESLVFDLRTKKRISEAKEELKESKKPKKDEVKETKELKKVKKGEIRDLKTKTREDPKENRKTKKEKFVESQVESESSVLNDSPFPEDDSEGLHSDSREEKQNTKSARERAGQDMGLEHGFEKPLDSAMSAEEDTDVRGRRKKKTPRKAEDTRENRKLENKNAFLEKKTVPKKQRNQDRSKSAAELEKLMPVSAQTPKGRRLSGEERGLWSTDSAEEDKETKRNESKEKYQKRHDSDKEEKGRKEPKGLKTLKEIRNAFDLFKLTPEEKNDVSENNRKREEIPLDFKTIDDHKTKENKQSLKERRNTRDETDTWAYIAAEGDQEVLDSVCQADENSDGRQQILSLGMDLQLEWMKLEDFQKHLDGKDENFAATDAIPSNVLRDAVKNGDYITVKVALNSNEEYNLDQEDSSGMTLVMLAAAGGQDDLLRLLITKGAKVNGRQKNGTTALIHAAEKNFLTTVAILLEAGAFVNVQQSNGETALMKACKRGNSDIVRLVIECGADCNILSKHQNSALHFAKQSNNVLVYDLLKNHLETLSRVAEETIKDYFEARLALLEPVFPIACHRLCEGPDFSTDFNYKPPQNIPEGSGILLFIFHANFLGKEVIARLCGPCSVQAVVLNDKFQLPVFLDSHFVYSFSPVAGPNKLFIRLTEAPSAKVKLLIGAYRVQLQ
How it was run: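 Chemiluminescent proximity assay: histidine-tag capture via nickel acceptor beads, biotin peptide via streptavidin donor beads. Protein and peptide each at 50 nM, pH 7.4, with 30 min incubations at room temperature for complex formation, compound exposure and bead binding.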

[30] = target: Transient receptor potential cation channel subfamily V member 1 (Homo sapiens) (UniProt Q8NER1); experiment: HTS Assay for Compounds that Act as Enhancers of the Vanilloid Receptor 1 (AID 488979); note: 0% is about no effect
Chain of Transient receptor potential cation channel subfamily V member 1 (Homo sapiens) (Q8NER1 whole entry, looked up): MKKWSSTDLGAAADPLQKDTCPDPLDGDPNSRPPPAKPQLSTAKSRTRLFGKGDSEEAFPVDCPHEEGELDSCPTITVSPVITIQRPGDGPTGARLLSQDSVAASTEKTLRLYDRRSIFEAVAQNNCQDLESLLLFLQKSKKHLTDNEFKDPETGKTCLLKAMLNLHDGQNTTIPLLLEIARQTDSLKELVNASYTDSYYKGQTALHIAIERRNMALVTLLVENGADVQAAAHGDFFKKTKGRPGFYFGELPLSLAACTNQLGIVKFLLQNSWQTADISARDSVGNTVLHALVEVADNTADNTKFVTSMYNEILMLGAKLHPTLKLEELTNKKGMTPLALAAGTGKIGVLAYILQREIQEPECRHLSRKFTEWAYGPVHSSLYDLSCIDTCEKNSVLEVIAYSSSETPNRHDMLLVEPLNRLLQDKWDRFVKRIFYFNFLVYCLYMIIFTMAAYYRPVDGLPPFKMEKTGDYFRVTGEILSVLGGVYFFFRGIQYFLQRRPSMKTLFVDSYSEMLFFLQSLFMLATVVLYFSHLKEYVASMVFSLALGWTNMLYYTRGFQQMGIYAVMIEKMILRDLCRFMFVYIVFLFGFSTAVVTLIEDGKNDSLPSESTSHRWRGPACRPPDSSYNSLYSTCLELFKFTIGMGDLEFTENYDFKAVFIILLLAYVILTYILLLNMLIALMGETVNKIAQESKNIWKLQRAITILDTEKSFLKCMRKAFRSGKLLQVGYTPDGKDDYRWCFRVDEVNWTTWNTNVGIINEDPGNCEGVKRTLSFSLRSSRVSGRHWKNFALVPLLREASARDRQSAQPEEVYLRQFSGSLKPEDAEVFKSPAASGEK
How it was run: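 TRPV1-expressing cells loaded with Fluo-8 calcium dye; compounds added and calcium influx read kinetically for 3 min (agonist phase), then capsaicin at EC20 added and read 2 min more for enhancement. Fluorescence ex 480/em 520 nm.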

[31] = target: Thyrotropin receptor (Homo sapiens) (UniProt P16473); experiment: qHTS Assay for Antagonists of the Thyroid Stimulating Hormone Receptor (AID 488980); note: 0% is about no effect
How it was run: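 Inhibition of TSH-stimulated cAMP accumulation was quantified by homogeneous time-resolved FRET in TSHR-transfected HEK293 cells. Agonist: TSH, 4 nM final (EC80).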

[32] = target: Thyrotropin-releasing hormone receptor (Homo sapiens) (UniProt P34981); experiment: qHTS for Small Molecule Agonists and Allosteric Enhancers of Human TRH Receptor: Validation Screen for Agonists (AID 493127;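 active = calcium activation more than 3 SD above the typical response in the agonist read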;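 note: intracellular calcium rise by fluo-8 fluorescence before TRH EC20 addition; 0% is about no effect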); details: TRH receptor agonist cell assay; at 2 µM; stronger effect = higher value
Chain of Thyrotropin-releasing hormone receptor (Homo sapiens) (P34981 whole entry, looked up): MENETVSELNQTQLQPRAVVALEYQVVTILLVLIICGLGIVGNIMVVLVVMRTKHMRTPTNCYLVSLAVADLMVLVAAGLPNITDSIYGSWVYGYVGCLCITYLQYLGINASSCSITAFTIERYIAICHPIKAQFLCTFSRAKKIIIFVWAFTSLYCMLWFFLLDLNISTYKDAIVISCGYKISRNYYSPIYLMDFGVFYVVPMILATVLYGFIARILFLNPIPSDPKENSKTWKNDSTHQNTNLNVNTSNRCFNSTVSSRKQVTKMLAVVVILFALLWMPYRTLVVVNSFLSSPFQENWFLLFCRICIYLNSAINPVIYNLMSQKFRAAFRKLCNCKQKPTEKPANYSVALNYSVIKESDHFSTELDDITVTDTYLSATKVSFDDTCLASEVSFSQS
How it was run: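 Kinetic fluorescence assay of agonist-induced calcium release: overnight-plated TRHR cells, room-temperature fluo-8 loading, baseline then compound addition with per-second reads.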

[33] = target: Galactokinase (Homo sapiens) (UniProt P51570); experiment: qHTS Validation Assay for Inhibitors of Human Galactokinase (GALK) (AID 493189); note: 0% is about no effect
Chain of Galactokinase (Homo sapiens) (P51570 whole entry, looked up): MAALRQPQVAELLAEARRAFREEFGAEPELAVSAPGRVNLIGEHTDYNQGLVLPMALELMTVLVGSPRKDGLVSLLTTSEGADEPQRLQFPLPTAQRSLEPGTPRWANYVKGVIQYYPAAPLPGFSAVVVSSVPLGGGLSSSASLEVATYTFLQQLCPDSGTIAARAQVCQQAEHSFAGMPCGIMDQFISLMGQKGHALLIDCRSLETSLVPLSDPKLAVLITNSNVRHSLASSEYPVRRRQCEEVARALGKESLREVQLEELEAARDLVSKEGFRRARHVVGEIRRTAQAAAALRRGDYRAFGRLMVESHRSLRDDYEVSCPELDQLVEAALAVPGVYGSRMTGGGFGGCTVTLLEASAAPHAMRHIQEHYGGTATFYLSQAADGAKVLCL
How it was run: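 Enzyme activity is inferred from ATP consumption: human GALK phosphorylates galactose (100 uM) using 35 uM ATP for 1 h at room temperature, and luciferase-based Kinase-Glo Plus reports unconsumed ATP.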

[34] = Validation screen for small molecules that induce DNA re-replication in SW480 colon adenocarcinoma cells (AID 504364); note: 0% is about no effect
How it was run: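 Hoechst-stained SW480 nuclei, imaged at 405 nm excitation after 48 hr compound exposure, were counted for elevated DNA content as the re-replication signal.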

[35] = target: Voltage-gated inwardly rectifying potassium channel KCNH2 (Homo sapiens) (UniProt Q12809); experiment: qHTS Assay for Small Molecule Inhibitors of the Human hERG Channel Activity (AID 588834);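 note: top concentration of the series differs between compounds; % is set by controls: 0 for no effect and ±100 for the full control effect; lower thallium flux fluorescence means stronger hERG block; nearly all actives have a fitted effect of over 50% in size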
How it was run: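 Homogeneous FluxOR thallium flux assay using hERG-expressing U2OS cells (BacMam). Compound treatment about 10 minutes preceded stimulation; reduced fluorescence taken as channel block.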

[36] = tested on: Zika virus NS2B-NS3 protease; experiment: Primary screen GU AMC qHTS for Zika virus inhibitors (AID 1347154);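 note: 0% = no-inhibitor control and -100% = no-enzyme control; nearly all actives have a fitted effect of over 70% in size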
How it was run: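 Unlinked Zika NS2B hydrophilic domain/NS3 protease domain noncovalent complex (25 nM final) in 10 mM Tris-HCl pH 8.0, 0.01% Tween 20, with AMC peptide substrate. Fluorescence (ex 340, em 450 nm) change over 15 min, room temperature; percent inhibition fitted to 4-parameter Hill equation.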

[37] = Primary qHTS for small molecule stabilizers of the endoplasmic reticulum resident proteome: Secreted ER Calcium Modulated Protein (SERCaMP) assay (AID 1508630); note: % is set by controls: 0 for no effect and ±100 for the full control effect
How it was run: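 The SH-SY5Y reporter protocol was run at 3 concentrations up to 38.3 uM (primary) or 11 concentrations (follow-up): 16 h compound, 100 nM thapsigargin for 4 h, then extracellular luciferase luminescence.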

CCCn1c(=O)c2[nH]c(-c3ccc(OCC(=O)Nc4ccc(C#N)cc4)cc3)nc2n(CCC)c1=O
inactive: activity change, negative = inhibition [1] -7.64% | activity, negative = inhibition [2] -13.8% | Potency [3] > 46 µM | Potency [4] > 46 µM | Potency [5] | Potency [6] | outcome [7] | Potency [8] | Potency [9] | Potency [10] | outcome [11] | outcome [12] | outcome [13] | outcome [14] | activity change, negative = inhibition ([15]; at 57.5 µM (top of the series)) 1.01% | Potency [16] | Potency [17] | Potency [18] | Potency [19] | Potency [20] | Potency [21] | Potency [22] | Potency [23] | Potency [24] | Potency [25] | Potency [26] | Potency [27] | Potency [28] | Potency [29] | outcome [30] | outcome [31] | activation [32] 0.938% | outcome [33] | outcome [34] | Potency [35] | Potency [36] | Potency [37]
-10.7%: max response ([15]; measured here: lipid channel max response)
-12.2%: max response ([15]; measured here: cell count channel max response)
